Test results: the supplement of paper PMC10498489
The campaign covered roughly 2,300 compounds. About 330 (14%) showed activity.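 Rule for the calls: active = median modified Z-score above 1.96; inactive = 1.96 or below.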 These entries were drawn from the full list.

These molecules were tested on HepG2 Srxn1-GFP reporter cells (+30 nM CDDO-Me) (assay: Srxn1-GFP intensity median modified Z-score relative to plate median; higher = stronger NRF2 / oxidative stress reporter activation, active = hit call of the paper). Conditions: 10 µM; exposure time: 24h.
In short: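 Values give the median, over replicates, of the modified Z-score of GFP intensity on each plate. HepG2 Srxn1-GFP BAC reporter cells were co-treated for 24 h with an NRF2 activator at 30 nM and compound at 10 μM (≤0.1% DMSO) in three replicate plates, then analysed per cell for cytoplasmic GFP on confocal images with at least 100 cells. Scaling used 1.4826 × median absolute deviation.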
In the case of `CNc1ccc(C(=O)CC(O)CCC(C)C2OC(=O)CC(O)CC(=O)CC(O)CC(O)CC(O)CC(O)CC3(O)CC(O)C(C(=O)OC)C(CC(OC4OC(C)C(O)C(N)C4O)C=CC=CC=CC=CC=CC=CC=CC2C)O3)cc1` (stereo unspecified) [euspeclibcmpd1836], the “Srxn1-GFP intensity median modified Z-score” value is reported as 0.559 (inactive).
In the case of `NC1C[C@H]1c1ccccc1` (stereo partly specified) [euspeclibcmpd300], the “Srxn1-GFP intensity median modified Z-score” value is reported as 1.01 (inactive).
In the case of `CCOC(=O)CC(SP(=S)(OC)OC)C(=O)OCC` (stereo unspecified) [euspeclibcmpd992], the “Srxn1-GFP intensity median modified Z-score” value is reported as 0.167 (inactive).
`OC[C@@H]1CCCN2CCCC[C@H]12` [euspeclibcmpd1729] was tested, and the “Srxn1-GFP intensity median modified Z-score” value was -0.476 (inactive).
`CCN1C[C@@]2(COC)C3[C@@H](OC)[C@H]4[C@@H]1[C@]3(C(OC)C[C@H]2O)C1C[C@@]2(O)[C@H](OC(=O)c3ccccc3)C1[C@]4(OC(C)=O)[C@@H](O)[C@@H]2OC` (stereo partly specified) [euspeclibcmpd686] was tested, and the “Srxn1-GFP intensity median modified Z-score” value was 0.0544 (inactive).
For `COP(=O)(OC)OC=C(Cl)Cl` [euspeclibcmpd1300], the “Srxn1-GFP intensity median modified Z-score” value was 1.08 (inactive).
`CN(C)C(=S)SSC(=S)N(C)C` [euspeclibcmpd571] was tested, and the “Srxn1-GFP intensity median modified Z-score” value was 1.95 (inactive).
`N#CC(=Cc1cccc(O)c1)C(=O)O` [euspeclibcmpd2014] was tested, and the “Srxn1-GFP intensity median modified Z-score” value was 0.195 (inactive).
With `Oc1cc(Cl)ccc1Oc1ccc(Cl)cc1Cl` [euspeclibcmpd800] the “Srxn1-GFP intensity median modified Z-score” value was 3.85 (active).
With `Oc1ccc(Cl)cc1` [euspeclibcmpd227] the “Srxn1-GFP intensity median modified Z-score” value was -0.0545 (inactive).
For `CC(Oc1ccc(Cl)cc1Cl)C(=O)O` (stereo unspecified) [euspeclibcmpd2066], the “Srxn1-GFP intensity median modified Z-score” value was 0.00229 (inactive).
For `CCOc1cc(C=O)ccc1O` [euspeclibcmpd2137], the “Srxn1-GFP intensity median modified Z-score” value was 0.0734 (inactive).
`CNc1ccccc1C(=O)O` [euspeclibcmpd1568] was tested, and the “Srxn1-GFP intensity median modified Z-score” value was -0.451 (inactive).
In the case of `CCC(C)C(=O)O[C@@H]1C[C@@]2(C)[C@H](c3ccoc3)OC(=O)CC23OC2(C)O[C@]14[C@]1(C)[C@@H](CC(=O)OC)C5(C)CC1(O)[C@](O)(C5OC(=O)C1(C)OC1C)[C@@H](OC(C)=O)[C@]34O2` (stereo partly specified) [euspeclibcmpd1590], the “Srxn1-GFP intensity median modified Z-score” value is reported as 1.25 (inactive).
`N=C(N)NOCCC(N)C(=O)O` (stereo unspecified) [euspeclibcmpd2161] was tested, and the “Srxn1-GFP intensity median modified Z-score” value was -0.447 (inactive).
With `C#C[C@]1(O)CC[C@H]2[C@@H]3CC=C4CC(=O)CCC4C3CC[C@@]21CC` (stereo partly specified) [euspeclibcmpd2176] the “Srxn1-GFP intensity median modified Z-score” value was 0.145 (inactive).
`NCCCc1c[nH]c2ccccc12` was tested, and the “Srxn1-GFP intensity median modified Z-score” value was 1.08 (inactive).
In the case of `CC1=C2C3OC(=O)C(C)[C@@H]3CC[C@@]2(C)C=CC1=O` (stereo partly specified) [euspeclibcmpd1347], the “Srxn1-GFP intensity median modified Z-score” value is reported as 0.307 (inactive).
`CC=C(C)C(=O)O[C@H]1C[C@@H](OC(C)=O)[C@@]2(C(=O)OC)CO[C@@H]3C2[C@]12CO[C@](O)(C(=O)OC)[C@H]2[C@](C)([C@]12O[C@@]1(C)[C@H]1C[C@@H]2OC2OC=C[C@@]21O)[C@@H]3O` (stereo partly specified) [euspeclibcmpd1486] was tested, and the “Srxn1-GFP intensity median modified Z-score” value was 2.24 (active).
For `C#C[C@]1(O)CCC2C3CC=C4CC(=O)CCC4C3CC[C@@]21CC` (stereo partly specified) [euspeclibcmpd2251], the “Srxn1-GFP intensity median modified Z-score” value was -0.375 (inactive).
In the case of `O=c1n(Cl)c(=O)n(Cl)c(=O)n1Cl` [euspeclibcmpd935], the “Srxn1-GFP intensity median modified Z-score” value is reported as -0.815 (inactive).
With `c1ccc(/N=N\c2ccccc2)cc1` [euspeclibcmpd1762] the “Srxn1-GFP intensity median modified Z-score” value was 0.733 (inactive).
With `C[C@]12CCC3c4ccc(OC(=O)N(CCCl)CCCl)cc4CCC3C1CC[C@@H]2O` (stereo partly specified) [euspeclibcmpd984] the “Srxn1-GFP intensity median modified Z-score” value was 2.13 (active).
`C[C@]12CCC(=O)CC1=CCC1C2CC[C@@]2(C)C1CC[C@@H]2O` (stereo partly specified) [euspeclibcmpd2134] was tested, and the “Srxn1-GFP intensity median modified Z-score” value was -0.455 (inactive).
With `CCN(C)C(=O)Oc1cccc([C@H](C)N(C)C)c1` [euspeclibcmpd2067] the “Srxn1-GFP intensity median modified Z-score” value was -0.306 (inactive).
`COC[C@]12CN(C=O)C3[C@@H]4[C@H](OC)C1[C@]3(C1CC3(O)C(OC)C(O)[C@]4(OC(C)=O)C1C3OC(=O)c1ccccc1)[C@@H](OC)C[C@H]2O` (stereo partly specified) [euspeclibcmpd1413] was tested, and the “Srxn1-GFP intensity median modified Z-score” value was -0.00565 (inactive).
With `COc1cc2c(cc1O)CC1c3c(cc(O)c(OC)c3-2)CCN1C` (stereo unspecified) [euspeclibcmpd1326] the “Srxn1-GFP intensity median modified Z-score” value was -0.347 (inactive).
`COc1ccc2c(c1O)-c1c(OC)c(OC)cc3c1[C@H](C2)N(C)CC3` [euspeclibcmpd1537] was tested, and the “Srxn1-GFP intensity median modified Z-score” value was -0.343 (inactive).
With `COc1cc2c3cc1Oc1c(OC)c(OC)cc4c1[C@@H](Cc1cccc(c1)Oc1ccc(c(O)c1)C[C@@H]3N(C)CC2)N(C)CC4` [euspeclibcmpd1812] the “Srxn1-GFP intensity median modified Z-score” value was 2.31 (active).
In the case of `O=C(NC(O)C(Cl)(Cl)Cl)NC(O)C(Cl)(Cl)Cl` (stereo unspecified) [euspeclibcmpd2304], the “Srxn1-GFP intensity median modified Z-score” value is reported as 0.189 (inactive).
With `c1ccc2nc(N3CCNCC3)ccc2c1` [euspeclibcmpd578] the “Srxn1-GFP intensity median modified Z-score” value was -0.285 (inactive).
In the case of `C[C@@H]1CC(Cl)CCC1C(=O)OC(C)(C)C` (stereo partly specified) [euspeclibcmpd1756], the “Srxn1-GFP intensity median modified Z-score” value is reported as -0.159 (inactive).
In the case of `CNC(C)(C)Cc1ccccc1` [euspeclibcmpd691], the “Srxn1-GFP intensity median modified Z-score” value is reported as 0.194 (inactive).
With `C[N+]1(C)CCc2cc3c(cc2[C@H]1C1OC(=O)c2c1ccc1c2OCO1)OCO3` (stereo partly specified) [euspeclibcmpd1466] the “Srxn1-GFP intensity median modified Z-score” value was 2.41 (active).
With `CN1CCc2cc3c(cc2[C@H]1C1OC(=O)c2c1ccc1c2OCO1)OCO3` (stereo partly specified) [euspeclibcmpd1552] the “Srxn1-GFP intensity median modified Z-score” value was -0.0938 (inactive).
`C#CCN(C)C(C)Cc1ccccc1` (stereo unspecified) [euspeclibcmpd993] was tested, and the “Srxn1-GFP intensity median modified Z-score” value was -0.386 (inactive).
For `CCC1(CO)C(=O)NC(=O)NC1=O`, the “Srxn1-GFP intensity median modified Z-score” value was 1.07 (inactive).
With `COc1cc2occc2c2oc(=O)ccc12` [euspeclibcmpd1717] the “Srxn1-GFP intensity median modified Z-score” value was -0.121 (inactive).
`NCCc1ccccc1` [euspeclibcmpd2078] was tested, and the “Srxn1-GFP intensity median modified Z-score” value was 0.0184 (inactive).
For `O=C(O)Cc1ccccc1` [euspeclibcmpd2440], the “Srxn1-GFP intensity median modified Z-score” value was -0.295 (inactive).
With `NCC(=O)c1ccccc1` [euspeclibcmpd1673] the “Srxn1-GFP intensity median modified Z-score” value was 3.04 (active).
In the case of `C[N+]1([O-])C2CCC1CC(OC(=O)C(CO)c1ccccc1)C2` (stereo unspecified) [euspeclibcmpd2322], the “Srxn1-GFP intensity median modified Z-score” value is reported as -0.247 (inactive).
With `C=CCC1(C(C)CCC)C(=O)NC(=S)NC1=O` (stereo unspecified) [euspeclibcmpd2148] the “Srxn1-GFP intensity median modified Z-score” value was -0.0652 (inactive).
With `O=P1(NCCBr)OCCCN1CCCl` (stereo unspecified) the “Srxn1-GFP intensity median modified Z-score” value was 0.805 (inactive).
With `CNCC(O)c1ccc(O)cc1` (stereo unspecified) [euspeclibcmpd1199] the “Srxn1-GFP intensity median modified Z-score” value was 0.983 (inactive).
In the case of `COC(=O)C1=CO[C@@H](C)C2CN3CC[C@]4(C(=O)Nc5ccccc54)C3C[C@H]12` (stereo partly specified) [euspeclibcmpd2321], the “Srxn1-GFP intensity median modified Z-score” value is reported as -0.26 (inactive).
